“And” between values parts separate entries of the source, which are not always exact repeats. Equal values may be shown once. Records with an inconclusive call do not appear. Unmarked numbers belong to inactive results. The source made the active and inactive calls. The call rests on the fitted dose curve; in most records, active means well fitted cell-killing curve with a large enough effect in the repeat runs (not every such curve was filed as active); inconclusive means weak or mixed curves, or effect the other way; inactive means no such curve, though single readings can be large or run the other way.
assay: qHTS assay to identify small molecule antagonists of the farnesoid-X-receptor (FXR) signaling pathway - cell viability counter screen (AID 743221); conditions: FXR-bla HEK293T viability, CellTiter-Glo luminescence, 16 h; series mostly up to 62.6 µM; activity change, negative = cytotoxicity: at the top concentration; further: nearly all actives have a fitted effect of over 50% in size
Text: National Center for Advancing Translational Sciences [NCATS]
NIH Chemical Genomics Center [NCGC]
U.S. Environmental Protection Agency [EPA]
National Institutes of Environmental Health Sciences [NIEHS]
National Toxicology Program [NTP]
U.S. Food and Drug Administration [FDA]
The farnesoid-X-receptor (FXR), a nuclear hormone receptor, is highly expressed in liver, intestine, kidney and adrenal cortex. Natural ligands of FXR are the bile acids (Cholic acid, Chenodeoxy cholic acid etc). FXR is an important regulator of diverse metabolic pathways, including the bile acid homeostasis, lipid and glucose metabolisms. FXR regulates the expression of target genes by binding either as a monomer or as a heterodimer with the retinoid X receptor (RXR). Numerous studies have reported that FXR exerts protective function during cholestasis, diabetes, liver regeneration, and cancer. To identify compounds that inhibit FXR signaling, GeneBLAzer FXR-UAS-bla HEK 293T cell line (Invitrogen, Carlsbad, CA) containing a beta-lactamase reporter gene under the control of a UAS response element was used to screen the Tox21 10K compound library. The cytotoxicity of the Tox21 compound library against the FXR-bla cell line was tested in parallel by measuring the cell viability using CellTiter-Glo assay in the same wells.
Tox21 Assay Protocol Summary:
FXR-bla cells were dispensed at 5000 cells/5uL/well in 1536-well black wall/clear bottom plates using a Multidrop Combi (Thermo Fisher Scientific, Waltham, MA) dispenser. After the assay plates were incubated at 37 C and 5% CO2 for 5 h, 23 nL of compounds dissolved in DMSO, positive controls or DMSO only was transferred to the assay plate by a Pintool station (Kalypsys, San Diego, CA), followed by addition of 1 uL Chenodeoxycholic acid (50 uM, final concentration in the wells). The assay plates were incubated at 37C for 16 h. After 1 uL of LiveBLAzerTM B/G FRET substrate was added using a Bioraptr Flying Reagent Dispenser (FRD) workstation (Beckman Coulter, Indianapolis, IN), the plates were incubated at room temperature for 2 h, and fluorescence intensity was measured by an Envision plate reader (PerkinElmer, Shelton, CT). For cell viability readout that measures cytotoxicity, 4uL/well of CellTiter-Glo reagent was added into the assay plates using a Bioraptr FRD. After 30 min incubation at room temperature, the luminescence intensity in the plates was measured using a ViewLux plate reader (PerkinElmer).
On the % scale 0 is the no-effect control and ±100 the full control effect; potency means the concentration at half of the fitted maximal effect.

Going from O=C(NC(=O)c1cc(F)c(F)cc1Cl)Nc1cc(F)ccc1N1CCC(C(=O)O)CC1 to O=C(N[C@H]1CN2CCC1CC2)c1ccc2c(c1)OCCO2, the “activity change, negative = cytotoxicity” value rises from -3.41% to -1.11%.

First: CCCC[N+]1(C)[C@@H]2CC(OC(=O)[C@H](CO)c3ccccc3)C[C@H]1[C@@H]1O[C@@H]12 (stereo not given in full)
Second: CC(=O)OC(c1ccccc1)C(Cl)(Cl)Cl (stereo not given)
The “activity change, negative = cytotoxicity” value of the first is higher: 8.47% for the first, -14.3% for the second.

Compared with CCC[N+](CCC)(CCC)CCC, CCCCC(CC)COC(=O)c1c(Br)c(Br)c(Br)c(Br)c1C(=O)OCC(CC)CCCC (stereo not given) is lower in “activity change, negative = cytotoxicity” value: 9.29% for the first, -4.86% for the second.

First: CCN(C(C)=O)c1cccc(-c2ccnc3c(C#N)cnn23)c1
Second: Cc1nnc(-c2ccccc2)c(=O)n1N
The “activity change, negative = cytotoxicity” value of the first is higher: -0.296% for the first, -1.39% for the second.

First: NC(=O)CF
Second: COC(=O)Cc1ccccc1
The “activity change, negative = cytotoxicity” value of the first is higher: 12.3% for the first, -0.666% for the second.

Compared with CCOc1cccc(C2(N3CCN(c4ccccc4)CC3)CCC(C)CC2)c1 (stereo not given), O=C(Cc1ccccc1)c1ccccc1 is lower in “activity change, negative = cytotoxicity” value: -3.09% for the first, -11.9% for the second.

First: c1ccc2c(c1)sc1ccccc12
Second: COC(=O)C1(O)c2ccccc2-c2ccccc21
The “activity change, negative = cytotoxicity” value of the first is lower: 0.81% for the first, 3.11% for the second.

Compared with C[C@]12C=CC3=C4CCC(=O)C=C4CC[C@H]3[C@@H]1CC[C@@H]2O, O=C(O)c1ccc(=O)[nH]c1 is higher in “activity change, negative = cytotoxicity” value: 2.04% for the first, 8.54% for the second.

First: CC(C)(C)NCC(O)c1ccccc1Cl (stereo not given)
Second: O=C(Cc1ccccc1)OCCc1ccccc1
The “activity change, negative = cytotoxicity” value of the first is lower: 0.302% for the first, 7.81% for the second.

First: N#CC1(N=NC2(C#N)CCCCC2)CCCCC1
Second: C[C@H]1O[C@H](OC2[C@@H](O)[C@@H](O)C(O)[C@H](O)[C@H]2O)[C@@H](N)C[C@@H]1N=C(N)C(=O)O (stereo not given in full)
The “activity change, negative = cytotoxicity” value of the first is lower: -10.9% for the first, 11.5% for the second.

Compared with FC(F)OC(F)(F)C(F)Cl (stereo not given), CCOP(=O)(SC(C)CC)N1CCSC1=O (stereo not given) is higher in “activity change, negative = cytotoxicity” value: 1.08% for the first, 4.26% for the second.

First: Cc1nc(N(C)C)nc(OC(=O)N(C)C)c1C
Second: C=C(C)C(=O)OCCCCOC(=O)C(=C)C
The “activity change, negative = cytotoxicity” value of the first is higher: 16.2% for the first, 4.22% for the second.

For Nc1ccc2c(c1)Cc1ccccc1-2, the “activity change, negative = cytotoxicity” value was -2.55%.

Going from CCCC[P+](CC)(CCCC)CCCC (tested in a mixture with another compound) to COc1cc(CC(C)N)c(OC)cc1Br (stereo not given), the “activity change, negative = cytotoxicity” value falls from 0.809% [at 81.1 µM] to 0.472% [at 81.1 µM].

Going from C=CC(=O)OCC to O=C(O)C(Cl)(Cl)Br, the “activity change, negative = cytotoxicity” value rises from 1.18% [at 81.1 µM] to 6.56% [at 81.1 µM].

Going from O=C1NC(=O)C(=O)C(=O)N1 to Clc1ccc2ccccc2c1, the “activity change, negative = cytotoxicity” value rises from -7.16% [at 81.1 µM] to -1.74% [at 81.1 µM].

With Nc1ccccc1C(=O)OCCc1ccccc1 the Potency was “inactive”.
In the case of CC(C)(C)CC(C)(C)c1ccc(O)cc1, the Potency is reported as 49 µM (active).
With Nc1cccc2ccccc12 the Potency was “inactive”.
In the case of CC(C)[C@@H](C(=O)O[C@@H](C#N)c1cccc(Oc2ccccc2)c1)c1ccc(Cl)cc1, the Potency is reported as “inactive”.
With C[C@@H]1C[C@@H]([C@H](O)CC2CC(=O)NC(=O)C2)C(=O)[C@@H](C)C1 the Potency was “inactive”.
In the case of O=[N+]([O-])/C=C/c1ccccc1, the Potency is reported as 19.8 µM (active) and 38.9 µM (active).
For OCC1CO1 (stereo not given), the Potency was “inactive”.
For CCCCCCCCn1sccc1=O, the Potency was 6.18 µM (active) and 4.57 µM (active).
In the case of CCCCNC(=O)OCC#CI, the Potency is reported as “inactive”.

— PubChem BioAssay (Tox21)
